Screening results: PubChem BioAssay, National Center for Advancing Translational Sciences (NCATS)
An excerpt weighted towards active compounds, which were near 2.8% of everything screened.
IP6K1 inhibitor: inhibitors of human IP6K1; Q92551; IP6K1 kinase, ADP-Glo luminescence, 2 h; hits give low values; activity change, % (series mostly up to about 58 µM); 140,000 compounds, 0.81% hits; AID 1645851; in the data active means activity change below about -25%; further: on the % scale 0 is the no-effect control and ±100 the full control effect
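ADP-Glo luminescence measures ADP made by human IP6K1 during a 2 h RT reaction with ATP/IP6 (mix at 1.3 mM/130 uM); top library doses 57.5 and 19.1 uM final.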
SNCA expr inhib: reduces expression of the alpha-synuclein gene; Potency, µM (doses to about 57.2 µM), for inactives: at the top dose activity change, negative = inhibition, actives largely listed as inhibitors; HEK-293 SNCA-luciferase knock-in, luminescence, 24 h; 140,000 compounds, 0.17% hits;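 further: potency means the concentration at half of the fitted maximal effect; plate controls were DMSO cells for no effect and cell-free wells for full effect; nearly all actives have a fitted effect of over 45% in size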
KDM5B inhibitor: inhibitors of human KDM5B histone demethylase; Q9UGL1; KDM5B demethylase, FDH-coupled NADH fluorescence (FDH is formaldehyde dehydrogenase); Potency, µM (series often up to 57.7 µM), most hits filed as inhibitors; 220,000 compounds, 2.6% hits; further: potency means the concentration at half of the fitted maximal effect; 0% is about no effect; nearly all actives have a fitted effect of over 70% in size
Target sequence (Q9UGL1 whole entry, looked up): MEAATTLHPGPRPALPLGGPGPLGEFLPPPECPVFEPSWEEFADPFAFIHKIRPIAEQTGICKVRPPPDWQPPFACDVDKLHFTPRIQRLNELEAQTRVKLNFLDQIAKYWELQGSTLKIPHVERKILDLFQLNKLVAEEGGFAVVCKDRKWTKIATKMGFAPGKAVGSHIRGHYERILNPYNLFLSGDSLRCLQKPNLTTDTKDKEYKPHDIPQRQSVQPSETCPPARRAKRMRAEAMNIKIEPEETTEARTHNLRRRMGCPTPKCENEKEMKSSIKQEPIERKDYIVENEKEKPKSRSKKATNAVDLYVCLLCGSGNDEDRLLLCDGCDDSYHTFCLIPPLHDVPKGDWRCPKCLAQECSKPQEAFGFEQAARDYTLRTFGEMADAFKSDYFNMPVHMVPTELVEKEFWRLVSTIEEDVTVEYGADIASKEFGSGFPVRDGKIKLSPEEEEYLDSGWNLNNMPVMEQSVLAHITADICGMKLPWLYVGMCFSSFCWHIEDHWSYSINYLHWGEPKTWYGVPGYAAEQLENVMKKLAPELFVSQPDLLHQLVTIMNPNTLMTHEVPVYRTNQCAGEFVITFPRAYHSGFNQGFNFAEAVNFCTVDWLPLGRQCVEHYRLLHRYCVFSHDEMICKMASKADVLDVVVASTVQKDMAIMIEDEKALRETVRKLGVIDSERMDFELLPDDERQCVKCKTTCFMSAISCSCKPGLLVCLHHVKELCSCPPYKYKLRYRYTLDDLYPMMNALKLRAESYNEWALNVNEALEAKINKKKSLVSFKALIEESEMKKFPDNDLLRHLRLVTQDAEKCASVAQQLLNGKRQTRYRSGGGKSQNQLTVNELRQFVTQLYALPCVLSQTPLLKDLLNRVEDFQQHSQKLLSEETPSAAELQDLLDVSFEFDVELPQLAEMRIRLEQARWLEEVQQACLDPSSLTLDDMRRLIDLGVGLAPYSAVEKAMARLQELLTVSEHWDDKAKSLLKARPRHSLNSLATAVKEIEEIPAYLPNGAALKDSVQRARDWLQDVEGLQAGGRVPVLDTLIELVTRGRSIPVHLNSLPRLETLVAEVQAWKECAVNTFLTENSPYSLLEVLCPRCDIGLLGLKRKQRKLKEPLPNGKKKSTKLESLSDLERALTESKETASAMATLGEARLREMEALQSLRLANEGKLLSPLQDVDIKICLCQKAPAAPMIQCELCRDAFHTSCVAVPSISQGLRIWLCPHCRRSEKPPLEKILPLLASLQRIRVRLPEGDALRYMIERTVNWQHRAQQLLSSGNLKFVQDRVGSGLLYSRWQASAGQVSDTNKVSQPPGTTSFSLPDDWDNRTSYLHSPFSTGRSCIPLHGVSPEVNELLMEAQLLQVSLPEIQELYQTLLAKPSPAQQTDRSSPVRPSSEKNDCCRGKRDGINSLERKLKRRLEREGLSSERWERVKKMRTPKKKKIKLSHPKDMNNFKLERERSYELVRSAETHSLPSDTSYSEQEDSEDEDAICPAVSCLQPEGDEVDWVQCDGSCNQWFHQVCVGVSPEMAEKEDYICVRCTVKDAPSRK
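KDM5BΔAP (200 nM final) in 50 mM HEPES pH 7.5, 0.01% Tween-20 was preincubated 10 min at RT with compound over a concentration range. Substrate mix (H3K4me3 12.5 µM, α-KG 25 µM, Fe²⁺, ascorbate, NAD⁺, FDH) was added, and NADH fluorescence change over 30 min gave dose-response curves.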
SNCA viab count: reduces viability of HEK-293 SNCA reporter cells; HEK-293-SNCA-luc viability, GF-AFC fluorescence, 24 h; Potency, µM (titrated, usually from 57.1 µM), for the others: at the top dose activity change, negative = cytotoxicity, hits mostly cytotoxic; 150,000 compounds, 0.12% hits;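 further: potency means the concentration at half of the fitted maximal effect; 0% = DMSO-treated cells and -100% = medium-only wells without cells; nearly all actives have a fitted effect of over 30% in size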
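HEK-293-SNCA-luc cells (1500/well) plated 24 h, then exposed 24 h to a dilution series; GF-AFC added 30 min at 37C, fluorescence 405/540 nm; normalised to medium-only and DMSO wells, Hill fit.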
The depositor's hits bear a star; i = inactive; ? = inconclusive; . = not tested or not shown; [ ] = dose if it differs, or a comment. Unless noted, the call rests on the fitted dose curve; in most records, active means well fitted curve in the direction sought with a large enough effect; inconclusive means small, poorly fitted or top-dose-only effect, or another doubt; inactive means no such curve, though single readings can be large; an effect the other way counts as inactive or inconclusive.

SMILES	IP6K1 inhibitor	SNCA expr inhib	KDM5B inhibitor	SNCA viab count
CCc1cnc(N2CCC(COc3ccc4c(cnn4CC[S+](C)(=O)[O-])c3)CC2)nc1	-12	-29%	32µM*	-1%
O=C(Nc1ccc(Cl)cc1)c1nc2c(o1)CCN(Cc1ccncc1)CC2	2	1%[87.6 µM]	i	-7%[87.6 µM]
Cc1[nH]c(-c2ccccc2)nc1C(=O)N1CCn2nc(CCC(=O)O)cc2C1	5	-19%	i	-9%
CN1CCC2(C1)CN(CC1CCOCC1)c1ccc(C(=O)NCCOc3ccccc3)cc12 (configuration not stated)	4	-15%	22µM*	6%
Cc1cc(-c2cnc(Nc3ccc(F)cc3)c3c2CCO3)ccn1	-17	52%[87.6 µM]	13µM*	-10%[87.6 µM]
CCc1noc(-c2ccn3c(CNC(=O)C4CCCCC4)nnc3c2)n1	18	6%	28µM*	2%
CC(=O)N1CC(CO)C2(CCN(C(=O)c3cccc(C#N)c3)CC2)C1 (configuration not stated)	30	-1%	i	-11%
Cc1nc(N(C)C)ncc1C(=O)N[C@@H]1CCNC[C@H]1O	16	-7%	14µM*	0%
CCN(Cc1nccn1C)C(=O)c1ccc(N2CCSCC2)nc1	20	-12%	?	-10%
C#CCOc1ccc(C(=O)N[C@@H]2CN(Cc3ccc(CO)o3)CCC[C@H]2O)cc1	1	-6%[87.6 µM]	?	-1%[87.6 µM]
COc1cccc(-c2nc3cnccn3c2NCCC(=O)N2CCCC(C)C2)c1 (configuration not stated)	6	2%	28µM*	?
O=C(Nc1ccc(Cl)cc1)N1CCCN(c2ccc3nnc(-c4ccccc4)n3n2)CC1	9	.	.	.
Cc1ccc(C)c(-n2nc(-c3c(C)nc4scc(CC(=O)N5CCOCC5)n4c3=O)cc2C)c1	13	28%	28µM*	-1%
COCCN1Cc2ccc(NCc3ccccc3)nc2C(C)(C(=O)NCc2ccccc2)C1 (configuration not stated)	7	-21%	28µM*	8%
CCOc1ccccc1C(=O)NCc1nnc2ccc(-c3ccccc3)nn12	3	31%	25µM*	-1%
COc1ccc(CNC(=O)Cn2nc(C)n3cccc3c2=O)cc1	0	-2%	i	1%
CSc1ccccc1C(=O)Nc1ccc(C(C)(C)C)cc1	.	.	i	.
Cc1nc(C)n(CCNS(=O)(=O)c2ccccc2)n1	.	.	i	.
O=C(CN1CC2CC(C1)[C@H]1CCCC(=O)N1C2)NCCCN1CCCc2ccccc21 (some centres not stated)	-2	11%	14µM*	0%
Cc1ccc([C@H]2C[C@@H](O)[C@@H](O)[C@@H]2NC(=O)c2ccccn2)cc1	9	-14%[87.6 µM]	?	3%[87.6 µM]
CN(C)CCNC(=O)c1ccc2c(c1)C1(CCN(CC3CC3)C1)CN2Cc1ccccc1 (configuration not stated)	-4	?	35µM*	-23%[87.6 µM]
O=C(Cn1cccc1-c1nc(-c2ccccc2)no1)N1CCc2ccccc21	-8	-23%	i	-26%
CC(C)N1C(=O)CO[C@H]2CCN(Cc3ccccn3)CC[C@@H]21	-11	-1%[87.6 µM]	35µM*	3%[87.6 µM]
COc1ncc(-c2cc(C(=O)NCc3c(C)cc(C)[nH]c3=O)c3c(c2)N(C(C)C)CCO3)cn1	-10	-27%	i	-7%
CCC(CC)C(=O)NC[C@@H]1C=C(C)[C@H](Cc2nc3ccccc3n2C)C[C@H]1C(C)C	5	?	i	?
SMILES	IP6K1 inhibitor	SNCA expr inhib	KDM5B inhibitor	SNCA viab count
O=C(C1CCCN1c1nc2ncccc2o1)N1CCN(c2ncccn2)CC1 (configuration not stated)	2	-5%	14µM*	?
CCc1noc(-c2ccn3c(CNC(=O)Cc4c[nH]c5ccccc45)nnc3c2)n1	13	0%	?	-7%
O=C(NCc1cccnc1)c1cc(CN2CCC(Cc3ccccc3)CC2)on1	4	-18%	i	3%
CCc1ccccc1NC(=O)CSc1nc2c(cc1C#N)CCCC2	.	.	i	.
COc1ccc2c(c1)CCc1c-2n[nH]c1C(=O)N1CCc2c(nc3cc(-c4ccccc4)[nH]n3c2=O)C1	-2	7%	16µM*	6%
O=C(Nc1ccccc1)[C@@H]1C[C@@H](c2ccc(F)cc2)N([S+](=O)([O-])c2cccnc2)C1	14	10%[87.6 µM]	i	-2%[87.6 µM]
OCC1CN(c2ncccn2)CC12CCN(Cc1ccc3cc[nH]c3c1)CC2 (configuration not stated)	8	8%	28µM*	-20%
Cn1ccc(NC(=O)c2ccc3c(c2)NC(C)(CNCc2ccccc2)CO3)n1 (configuration not stated)	-1	?	?	?
COc1cc(F)ccc1-c1ccnc2nc(C3CCCO3)nn12 (configuration not stated)	-8	8%	28µM*	6%
O=C(NCc1cccs1)C1CCN(c2nc3ncccc3o2)CC1	-1	12%[87.6 µM]	32µM*	7%[87.6 µM]
Cc1ccc([S+](=O)([O-])c2nnn3c2nc(NCc2ccncc2)c2ccccc23)cc1	-2	-13%	?	6%
O=C(CCNc1c(-c2cccc(F)c2)nc2cnccn12)NCc1ccc(Cl)cc1	5	5%	28µM*	?
COc1cccc(-c2ccc3c(n2)CNC(=O)CO3)c1	11	132%[87.6 µM]	32µM*	3%[87.6 µM]
COc1cccc(C(=O)N2CCCC3(C2)Nc2cccnc2NC3=NCc2ccccc2)c1 (configuration not stated)	-3	10%	28µM*	-5%
CCCC1Cc2nc(Cl)c(C#N)cc2CO1 (configuration not stated)	.	.	i	.
CCOc1ccc(C(=O)NCc2nnnn2-c2ccc(C)c(C)c2)cc1OCC	8	15%	i	-2%
CC(NC(=O)Cc1c(F)cccc1Cl)C(=O)N1CCN(c2ccccn2)CC1 (configuration not stated)	-1	5%	?	-13%
COc1ccc(-c2cc3nc4c(c(=O)n3[nH]2)CN(C(=O)c2ccc(C)cc2)CC4)cc1	14	?	?	13%
NC(Cc1ccccc1)C(=O)N1CCN(c2ccccn2)CC1 (configuration not stated)	-2	-23%	22µM*	-26%
COCc1cc(NCCCNc2cccnc2)ncn1	4	0%	14µM*	0%
O=C1CC2(CCN(S(=O)(=O)c3cccs3)CC2)Oc2ccccc21	3	?	18µM*	-7%
Cc1cc2cc(-c3c(C)noc3C)nc(-c3cccc([S+](C)(=O)[O-])c3)c2o1	-11	83%[87.6 µM]	32µM*	-19%[87.6 µM]
C#CC[C@H](c1nc2cc(Cl)ccc2c(=O)n1Nc1ccccc1)N(CCCN)C(=O)c1cccc(Cl)c1F	13	.	.	?
CN(c1ccccc1)c1ccc2c(n1)CN(CCOc1ccccc1)C(=O)CO2	-12	-27%[87.6 µM]	32µM*	6%[87.6 µM]
